# Measurements as given in PubChem BioAssay AID1878 (Sanford-Burnham Center for Chemical Genomics, 2009).
# Screen size: about 1,000 compounds; about 200 (20%) were called active. Only a sample is shown. Entries with a potency or affinity are not part of this list. A number with no mark means an inactive call. Rule as the data show it: active = inhibition above about 55%; inactive = the rest.
# Biological target: Dual specificity protein phosphatase 3 (Homo sapiens) (UniProt P51452)
# Assay: VHR1 phosphatase inhibitors, biochemical (AID 1878)
# Conditions: recombinant VHR phosphatase, fluorogenic substrate; at 13.3 µM; active compounds read high
# Chain of Dual specificity protein phosphatase 3 (Homo sapiens) (P51452 whole entry, looked up): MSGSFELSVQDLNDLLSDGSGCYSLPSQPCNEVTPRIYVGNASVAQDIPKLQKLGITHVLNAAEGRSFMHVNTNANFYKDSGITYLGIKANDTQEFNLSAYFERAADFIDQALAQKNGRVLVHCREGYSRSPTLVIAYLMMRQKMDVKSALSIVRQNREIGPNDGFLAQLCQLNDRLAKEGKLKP
row,SMILES,inhibition
1,CC1CCCCN1CC(O)COc1ccc(OCC(O)CN2CCCCC2C)cc1 (stereo not given),-5.3%
2,Cc1[nH]c(=O)[nH]c(=O)c1S(=O)(=O)Nc1ccc(Br)cc1F,4.3%
3,O=C(O)C1Nc2c(Cl)cc(Cl)cc2C2C=CCC12 (stereo not given),89.8% (active)
4,CN1C(=O)CN=C(c2ccc(Cl)cc2)c2cc(Cl)ccc21,16%
5,CCCN1C2CCCC1CC(NC(=O)NC13CC4CC(CC(C4)C1)C3)C2 (stereo not given),25.2%
6,Cn1c(=O)c(=O)n(C)c2cc(N3CCOCC3)c(NS(=O)(=O)c3ccc(F)c(Cl)c3)cc21,-2.4%
7,CCN(CC)CCCNC(=O)c1oc2ccc3c(c2c1C)C(O)CC(C)(C)O3 (stereo not given),-1.6%
8,CN(C)S(=O)(=O)c1ccc(C(=O)N2CC(=O)Nc3ccc(F)cc3C2c2ccc(F)cc2)cc1 (stereo not given),26.6%
9,O=C(N/N=C/c1ccncc1)c1cccc(S(=O)(=O)Nc2ccc(Cl)cc2)c1,98.9% (active)
10,Oc1ccccc1/C=N/Nc1cc(N2CCCC2)nc(N2CCCC2)n1,-15.5%
11,Cc1cc(C)c(S(=O)(=O)/N=C2/C=C(Sc3ncn[nH]3)C(=O)c3ccccc32)cc1C,15.8%
12,CN(Cc1ccccn1)C(=O)C1CCC(=O)N(CCc2ccc(Cl)cc2)C1 (stereo not given),-11.4%
13,N#CC(c1cccnc1)N1CCOCC1 (stereo not given),5.3%
14,CN1C(C)(C)CC(NC(=O)c2ccco2)CC1(C)C,-4.7%
15,Cc1ccc(NC(=O)NC(=O)CN2CCN(c3ccc(O)cc3)CC2)c(C)c1,-13.5%
16,O=C(CN1C(=O)S/C(=C\c2ccc(-c3cc(C(=O)O)ccc3Cl)o2)C1=O)Nc1ccc2c(c1)OCO2,91.9% (active)
17,CC1CCCN(CCCNC(=O)C2CC(=O)N(CCc3ccccc3)C2)C1 (stereo not given),-5.4%
18,C=C(C)CCC(C)N1CCC(n2nccc2NC(=O)CCCc2ccccc2)CC1 (stereo not given),-2.3%
19,O=C(c1ccc(CS(=O)c2ccccc2Cl)o1)N1CCN(c2ccccc2)CC1 (stereo not given),2.8%
20,CCOc1ccc(C(=O)Nc2cc3c(cc2N2CCCC2)n(CC)c(=O)n3CC)cc1OCC,-0.2%
21,CCOCCCNC(=O)c1cn(C)c2ccc(S(=O)(=O)N3CCCCC3)cc2c1=O,12.7%
22,C[C@]12CCC3=C4CCC(=O)C=C4CC[C@H]3C1CC[C@@H]2O (stereo not given in full),14.2%
23,CCC1C(=O)C(C)(C)C(=O)OC1c1ccc([N+](=O)[O-])cc1 (stereo not given),-5.8%

row,SMILES,inhibition
1,O=C(NCc1ccc(Cl)cc1)Nc1ccc(F)cc1,0.7%
2,CN(C)c1ccc(N=Cc2cccn2C)cc1,0.6%
3,Cc1ccc(NC(=S)c2ccc3ccccc3n2)c(C)c1,5.5%
4,Cc1ccc(Oc2coc3cc(O)ccc3c2=O)cc1,1%
5,COc1cc(C2Nc3ccccc3NC3=C2C(=O)CC(C)(C)C3)cc(OC)c1OC (stereo not given),-7.9%
6,Cc1ccc2nc(NC(=O)CCCc3nc4ccccc4s3)sc2c1,-0.6%
7,CC#CC#Cc1cccc(=O)o1,42.9%
8,COc1ccc(N(C(=O)CNC(=O)c2ccco2)C(C(=O)NC2CCCCC2)c2ccncc2)cc1 (stereo not given),-11%
9,CCOc1cccc(CN2CCCC(N3CCc4ccccc4C3)C2)c1O (stereo not given),-11%
10,Cn1c(SCC(=O)c2ccc3c(c2)Cc2ccccc2-3)nnc1-c1ccccc1,83.7% (active)
11,Cc1[nH][nH]c(=O)c1C(c1cc(Br)ccc1O)c1c(C)[nH][nH]c1=O,3.3%
12,Cc1occc1C(=O)N1CCCC(CCC(=O)NCc2ccc(F)c(F)c2)C1 (stereo not given),-8.6%
13,O=C1Nc2ccccc2C1=Nc1ccc(F)cc1,-4.5%
14,O=C(CSc1nc(-c2ccccc2)nc2c1Cc1ccccc1O2)Nc1ccc(C(=O)O)cc1,98.8% (active)
15,Cc1ccccc1NC(=O)c1cccc(NC(=O)c2ccco2)c1,-9.7%
16,CCc1nn(CC(=O)NCCCN(C)C2CCCCC2)c(=O)c2cc3occc3n12,7.4%
17,CCN1CCN(C(CNS(=O)(=O)c2ccc(OC)c(C)c2)c2cccnc2)CC1 (stereo not given),-7.5%
18,C=CCC(=O)NC1CC(C)(C)Cc2c1cnn2-c1ccc(C)cc1 (stereo not given),-12.1%
19,O=C(CSc1nc2ccccc2[nH]1)NCCN1CCCCC1,-5.4%
20,COc1cc(Cl)ccc1OCc1cc(C(=O)NCC(C)c2ccccc2)no1 (stereo not given),11.7%
21,COC(=O)c1cc(S(=O)(=O)N2CCCCC2)c[nH]1,4.2%
22,O=C(N/N=C1/C(=O)c2cccc3cccc1c23)c1ccc(Cl)cc1,98.9% (active)
23,CSCCC1NC(=S)N(Cc2ccccc2)C1=O (stereo not given),-5.4%

row,SMILES,inhibition
1,CCc1ccc(/C=C2/SC(=S)N(CCC(=O)Nc3ccc(C(=O)O)cc3)C2=O)cc1,87.1% (active)
2,Cc1csc(NC(=O)CCCC(=O)O)c1-c1nc2ccccc2s1,98.8% (active)
3,O=C(O)c1ccc(/C=N/NC(=O)c2cc3c(ccc4ccccc43)o2)cc1,98.7% (active)
4,CC(C)N(C)Cc1nnnn1CC(=O)N(C)Cc1ccc(F)cc1,0.7%
5,CN(C)c1nc(N(C)C)nc(N(C#N)Cc2ccc(Cl)cc2)n1,2%
6,CCc1ccccc1S(=O)(=O)c1c(C)cc(C)nc1Cl,-1.3%
7,CC(C)(C)CN1CCC(Oc2cccc(C(=O)N3CCNC(=O)C3(C)C)c2)CC1,6.9%
8,Cc1nn(CC(=O)NCCCN2CCCCC2)c(=O)c2cc(-c3ccccc3)nn12,22.8%
9,COc1ccnc2c1c(=O)n(Cc1ccc(Cl)cc1)c(=O)n2C,0.3%
10,Cc1ccc(F)c(CNC(=O)C2CCC(=O)N(Cc3ccccn3)C2)c1F (stereo not given),1.1%
11,Cn1c(=O)[nH]c(=O)c2c1[nH]c(=S)n2CCCc1ccccc1,2.5%
12,FC(F)(F)c1cccc(NC(=S)N2CCCC2)c1,12%
13,NC(=S)N/N=C/c1ccc2cccc(OCc3ccccc3)c2n1,9.9%
14,CCC(=O)N1c2ccc(S(=O)(=O)NCCc3ccc(C)cc3)cc2CC1C (stereo not given),7.9%
15,CCCN1CCN(CCCNC(=O)c2ccc(CS(=O)c3ccccc3C)o2)CC1 (stereo not given),1.2%
16,O=C(O)CCCNc1cc(N2CCC3(CC2)OCCO3)c2noc3c2c1C(=O)c1ccccc1-3,12.8%
17,Cc1cc(C(=O)N/N=C/c2cc([N+](=O)[O-])cc(C)c2O)n[nH]1,76.1% (active)
18,O=C(NCCN1CCCCC1)Nc1ccccc1F,18.4%
19,CCOC(=O)NN=C1CCC(c2ccccc2)CC1 (stereo not given),-4.2%
20,Cc1nn(C)c(C)c1CCC(=O)N1CCCC(N2CCN(c3ccc(F)cc3)CC2)C1 (stereo not given),-3.3%
21,O=C(O)CCN1C(=O)/C(=C2\C(=O)N(Cc3ccc(F)cc3)c3ccccc32)SC1=S,92.9% (active)
22,O=C(NCc1ccc(F)cc1)C1CCN(S(=O)(=O)c2cccc3nonc23)CC1,4.8%
23,COc1ccc(CCNC(=O)CCNC(=O)N2CC(=O)Nc3ccccc32)cc1,13.9%

row,SMILES,inhibition
1,O=C(O)CSc1cc(NS(=O)(=O)c2cccc([N+](=O)[O-])c2)c2ccccc2c1O,1.4%
2,O=C(N/N=C/c1cccnc1)c1cccc(NC(=O)c2ccc(Cl)cc2)c1,92.9% (active)
3,COc1ccc(NC(=O)Cc2nnc(SCC(=O)NC3CCCC3)n2C)cc1,-4.1%
4,CCC(Sc1nnc(-c2ccco2)n1C)C(=O)Nc1nnc(C)s1 (stereo not given),-1.6%
5,O=S(=O)(NC(=NCc1ccccc1)c1ccccc1)c1ccccc1,-7.7%
6,COc1nc(C)cc(C)c1S(=O)(=O)c1ccccc1,6.1%
7,Cc1ccc(NC(=O)COC(=O)c2nn(C)cc2Cl)cc1,-0.7%
8,O=C(CSc1ccc([N+](=O)[O-])cn1)Nc1ccc2c(c1)OCO2,-8.7%
9,COc1c(C(=O)Nc2ccc3[nH]c(=O)[nH]c3c2)cc2ccccc2c1Br,13.6%
10,Cc1ccc(S(=O)(=O)N2CCCCC2)c2nsnc12,-2%
11,Cc1ccc(-c2[nH]ncc2C(=O)c2ccccc2C)c(O)c1,-9%
12,CC(C)Cn1c(C23CC4CC(CC(C4)C2)C3)n[nH]c1=S,10%
13,Cc1nc([N+](=O)[O-])cn1Cc1cccc2ccccc12,-13.3%
14,CN(C)c1ccc(NC(=O)Nc2ccc3c(c2)nnn3C)cc1,38.6%
15,Cc1cc(-c2ccc(C)c(S(=O)(=O)NCCCN(Cc3ccccc3)C(C)C)c2)on1,3.1%
16,O=C(CNC(=O)c1ccco1)Nc1ccc(Br)cc1,7%
17,O=C(CCNS(=O)(=O)c1ccccc1)N1CCCCCC1,7.7%
18,CN(C)C(CNC1CC(C)(C)NC(C)(C)C1)c1cccc(F)c1 (stereo not given),12.5%
19,Cc1ccc(S(=O)(=O)NCC(=O)N2CCc3ccccc3C2)cc1,7.4%
20,CCOC(=O)C1(Cc2ccccc2)CCCN(C(=O)c2ccc(-n3ccnc3)cc2)C1 (stereo not given),-9.5%
21,O=C(NC(=S)Nc1ccccc1N1CCCC1)c1ccccc1Br,-1.6%
